Assay results from PubChem BioAssay.
The source made the active and inactive calls.

How the values were obtained:
Albumin (Bos taurus) = Albumin (Bos taurus) (UniProt P02769); test: bovine serum albumin binders on microarray, profiling panel, artefact control for SMM control protein annotation, biochemical, small-molecule microarray, Alexa647 label, 635/667 nm fluorescence (AID 1118); conditions: BSA-A647 binding, fluorescence 635 nm, higher = more signal;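 note: score merges 667 nm emission intensity and signal-to-noise per printed compound spot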
Chain of Albumin (Bos taurus) (P02769 whole entry, looked up): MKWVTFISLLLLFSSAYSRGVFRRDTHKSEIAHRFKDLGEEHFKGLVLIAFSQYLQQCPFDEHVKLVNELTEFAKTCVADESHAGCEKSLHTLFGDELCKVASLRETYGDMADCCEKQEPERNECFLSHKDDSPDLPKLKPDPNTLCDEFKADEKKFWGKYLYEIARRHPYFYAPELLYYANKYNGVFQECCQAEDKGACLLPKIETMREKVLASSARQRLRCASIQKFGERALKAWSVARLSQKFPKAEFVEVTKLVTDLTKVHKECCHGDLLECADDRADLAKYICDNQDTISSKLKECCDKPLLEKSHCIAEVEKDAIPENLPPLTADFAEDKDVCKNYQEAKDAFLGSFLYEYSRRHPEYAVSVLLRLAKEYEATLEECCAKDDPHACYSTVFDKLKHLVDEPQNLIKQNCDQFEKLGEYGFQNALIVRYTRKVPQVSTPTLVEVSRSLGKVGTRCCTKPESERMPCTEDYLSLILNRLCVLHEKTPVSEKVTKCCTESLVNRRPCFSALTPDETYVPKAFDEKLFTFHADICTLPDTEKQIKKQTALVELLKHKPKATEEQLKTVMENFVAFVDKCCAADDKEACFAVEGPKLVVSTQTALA

[1] = small-molecule microarray binders of probe aXIP, primary screen, biochemical, NeuroSMM set, 635/667 nm fluorescence (AID 1119); conditions: higher = more signal, called active from +8 up or from −8 down;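 note: probe is the protein aXip251-270 applied at 1 µg/mL to compound-printed slides; binding of probe to printed compounds measured as 667 nm fluorescence plus signal to noise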
[2] = small-molecule binders of probe aNOTCH3, primary screen, biochemical, small-molecule microarray, 635/667 nm fluorescence (AID 1120); conditions: higher = more signal;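 note: probe is a biotin-tagged antibody raised against NOTCH3 rather than NOTCH3 protein; score merges spot fluorescence near 667 nm with spot signal to noise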
[3] = small-molecule binders of probe aNOTCH2, primary screen, biochemical, small-molecule microarray, 635/667 nm fluorescence (AID 1121); conditions: higher = more signal;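 note: score merges feature fluorescence read at 667 nm with its signal to noise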
[4] = target: Carbonic anhydrase 2 (Homo sapiens) (UniProt P00918); test: CAII small-molecule binders, profiling panel, biochemical, small-molecule microarray, Alexa647-labelled CAII (AID 1122); conditions: CAII-A647 binding fluorescence, higher = more signal
[5] = COS7 lysate on small-molecule microarray, probe aHis, 635 nm (AID 1123); conditions: COS7 cell lysate, fluorescence, higher = more signal;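 note: z-score combines 667nm fluorescence intensity with signal-to-noise per printed compound spot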
[6] = compound binding in COS7 lysate, probe aLAP1, primary screen, cell lysate, small-molecule microarray (AID 1124); conditions: probe aLAP1, fluorescence, higher = more signal;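 note: lysate comes from COS7 cells expressing LAP1 and is applied at 0.3 µg/mL; score merges spot fluorescence near 667 nm with signal-to-noise over triplicate slides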
Sam68 (KHDRBS1) = test: Sam68 small-molecule binders, primary screen, biochemical, small-molecule microarray, 635 nm fluorescence (AID 1125); conditions: small-molecule microarray binding, higher = more signal;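 note: score merges 667 nm channel intensity with signal to noise over triplicate slides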
[7] = test system: Chordin-like protein 2 (CHRDL2); test: CHRDL2 small-molecule binders, primary screen, biochemical, small-molecule microarray, 635 nm fluorescence (AID 1126); conditions: small-molecule microarray binding, fluorescence 635 nm; higher = more signal;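 note: printed compound slides probed with Chrdl2 protein at 4 µg/mL for 1 h at 4 C; score merges 667 nm emission intensity with signal to noise over three replicate slides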
[8] = target: Concanavalin-A (Canavalia ensiformis) (UniProt P02866); test: ConA small-molecule binders, primary screen, artefact control for SMM control protein annotation, biochemical, small-molecule microarray, Alexa647 label, 635 nm (AID 1127); conditions: ConA-A647 binding fluorescence, higher = more signal;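 note: z combines 667 nm emission intensity with signal-to-noise across three replicate slides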
Chain of Concanavalin-A (Canavalia ensiformis) (P02866 whole entry, looked up): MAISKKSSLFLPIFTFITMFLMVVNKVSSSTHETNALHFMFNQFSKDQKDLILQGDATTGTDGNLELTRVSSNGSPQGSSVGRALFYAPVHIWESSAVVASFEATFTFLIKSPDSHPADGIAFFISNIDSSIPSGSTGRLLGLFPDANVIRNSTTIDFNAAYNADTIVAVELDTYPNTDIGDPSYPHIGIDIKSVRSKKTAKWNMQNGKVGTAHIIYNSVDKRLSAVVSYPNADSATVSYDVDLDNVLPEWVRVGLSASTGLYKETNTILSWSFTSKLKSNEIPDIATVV

[9] = anti-His antibody binders, primary screen, artefact control for SMM control protein annotation, biochemical, small-molecule microarray, 635 nm fluorescence (AID 1128); conditions: anti-His Alexa647 antibody binding, higher = more signal;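 note: score merges feature fluorescence with signal-to-noise for each printed compound spot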
[10] = test system: Human papillomavirus type 1a E7 protein (residues 1-88); test: HPV1a E7 small-molecule binders, primary screen, biochemical, small-molecule microarray, residues 1-88, 635 nm (AID 1129); conditions: small-molecule microarray binding, fluorescence 635 nm; higher = more signal
[11] = target: Focal adhesion kinase 1 (Homo sapiens) (UniProt Q05397); test: small-molecule microarray binders of FAK, primary screen, biochemical, 635/667 nm fluorescence, BSA, DTT (AID 1130); conditions: PTK2 binding, 635 nm fluorescence, higher = more signal;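 note: composite of spot emission at 667 nm and signal to noise over triplicate slides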
Chain of Focal adhesion kinase 1 (Homo sapiens) (Q05397 whole entry, looked up): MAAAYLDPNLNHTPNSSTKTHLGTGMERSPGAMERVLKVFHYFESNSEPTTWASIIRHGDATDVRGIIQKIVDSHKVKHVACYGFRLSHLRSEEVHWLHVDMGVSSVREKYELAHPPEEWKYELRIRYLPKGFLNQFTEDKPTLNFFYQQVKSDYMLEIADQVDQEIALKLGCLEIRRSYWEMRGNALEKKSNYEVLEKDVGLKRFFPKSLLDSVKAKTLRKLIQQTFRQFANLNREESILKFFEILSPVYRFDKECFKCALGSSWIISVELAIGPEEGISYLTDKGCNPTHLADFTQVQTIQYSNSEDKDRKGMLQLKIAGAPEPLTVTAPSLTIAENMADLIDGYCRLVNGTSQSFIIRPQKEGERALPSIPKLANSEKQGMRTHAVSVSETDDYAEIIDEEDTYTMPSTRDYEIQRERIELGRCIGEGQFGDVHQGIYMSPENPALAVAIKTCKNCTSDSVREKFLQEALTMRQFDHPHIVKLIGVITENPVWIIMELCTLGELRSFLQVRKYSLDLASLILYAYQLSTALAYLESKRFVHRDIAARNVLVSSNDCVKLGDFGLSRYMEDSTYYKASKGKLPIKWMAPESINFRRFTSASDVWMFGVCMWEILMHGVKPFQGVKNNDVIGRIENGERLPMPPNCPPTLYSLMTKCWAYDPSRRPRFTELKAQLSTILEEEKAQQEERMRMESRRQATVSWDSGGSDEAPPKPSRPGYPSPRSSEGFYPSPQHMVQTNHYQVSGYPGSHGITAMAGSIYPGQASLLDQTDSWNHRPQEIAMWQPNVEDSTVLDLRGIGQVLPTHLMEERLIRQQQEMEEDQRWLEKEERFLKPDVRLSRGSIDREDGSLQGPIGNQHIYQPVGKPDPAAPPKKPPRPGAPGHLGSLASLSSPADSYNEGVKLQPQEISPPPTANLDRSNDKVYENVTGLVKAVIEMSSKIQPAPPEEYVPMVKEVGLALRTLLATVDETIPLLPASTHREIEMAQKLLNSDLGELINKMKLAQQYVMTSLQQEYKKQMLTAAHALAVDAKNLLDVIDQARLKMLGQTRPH

[12] = test system: Fibrinogen (Alexa647-labelled); test: fibrinogen binders on compound microarrays, profiling panel, artefact control for SMM control-protein annotation, biochemical, small-molecule microarray, 635/667 nm fluorescence (AID 1131); conditions: fibrinogen-A647 binding fluorescence, higher = more signal;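 note: z-score merges 667 nm fluorescence with per-spot signal-to-noise over triplicate slides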
[13] = target: Follistatin (Homo sapiens) (UniProt P19883); test: follistatin binders on small-molecule microarrays, primary screen, biochemical, small-molecule microarray, 635/667 nm fluorescence (AID 1132); conditions: FST binding, 635 nm fluorescence, higher = more signal
Chain of Follistatin (Homo sapiens) (P19883 whole entry, looked up): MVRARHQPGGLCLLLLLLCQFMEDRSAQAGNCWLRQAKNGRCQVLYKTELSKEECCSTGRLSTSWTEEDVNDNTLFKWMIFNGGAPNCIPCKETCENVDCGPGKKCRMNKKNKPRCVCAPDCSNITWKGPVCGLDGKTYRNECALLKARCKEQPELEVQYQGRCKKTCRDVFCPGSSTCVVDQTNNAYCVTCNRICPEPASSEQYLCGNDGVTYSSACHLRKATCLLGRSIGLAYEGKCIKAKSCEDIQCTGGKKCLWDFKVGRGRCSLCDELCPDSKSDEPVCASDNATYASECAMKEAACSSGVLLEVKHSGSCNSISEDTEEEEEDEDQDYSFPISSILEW

[14] = target: Fibroblast growth factor 2 (Homo sapiens) (UniProt P09038); test: FGF2 binders on small-molecule microarrays, primary screen, biochemical, small-molecule microarray, 635/667 nm fluorescence (AID 1133); conditions: small-molecule microarray binding, FGF2, fluorescence 635/667; higher = more signal
Chain of Fibroblast growth factor 2 (Homo sapiens) (P09038 whole entry, looked up): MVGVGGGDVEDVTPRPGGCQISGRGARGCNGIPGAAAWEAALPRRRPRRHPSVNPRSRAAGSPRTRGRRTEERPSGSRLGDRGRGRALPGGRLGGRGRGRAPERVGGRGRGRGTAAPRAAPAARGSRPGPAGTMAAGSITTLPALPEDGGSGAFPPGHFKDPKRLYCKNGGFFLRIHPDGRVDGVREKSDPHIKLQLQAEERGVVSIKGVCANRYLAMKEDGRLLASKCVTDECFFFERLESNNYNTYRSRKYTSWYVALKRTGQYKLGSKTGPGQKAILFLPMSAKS

[15] = mitochondrial membrane potential change in A549 cells, profiling panel, cell-based, JC-1 fluorescence, basal, 24 h, 100 nL (AID 1138); conditions: higher = more signal;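 note: A549 lung adenocarcinoma cells under basal conditions with no added stimulus; test concentration not given here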
Lefty1 = Lefty1 binders on small-molecule microarrays, primary screen, biochemical, small-molecule microarray, 635/667 nm fluorescence (AID 1139); conditions: small-molecule microarray binding, fluorescence 635/667; higher = more signal
[16] = test system: wheat germ agglutinin (Triticum aestivum), Alexa647-labelled; test: wheat germ agglutinin binders on compound microarrays, profiling panel, artefact control for SMM control-protein annotation, biochemical, small-molecule microarray, 635/667 nm fluorescence (AID 1140); conditions: WGA-A647 binding, 635 nm fluorescence, higher = more signal;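 note: score merges 667 nm feature emission with signal to noise over triplicate slides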
[17] = target: Luciferin 4-monooxygenase (Photinus pyralis) (UniProt P08659); test: firefly luciferase enzyme inhibitors, primary screen, biochemical, luminescence, purified enzyme, 2006 set (AID 1141); conditions: SteadyGlo luminescence, 30 min, higher = more signal, called active from +8 up or from −8 down;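 note: cell-free assay with purified firefly luciferase at 100 ng per well in PBS; test concentration not given here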
Chain of Luciferin 4-monooxygenase (Photinus pyralis) (P08659 whole entry, looked up): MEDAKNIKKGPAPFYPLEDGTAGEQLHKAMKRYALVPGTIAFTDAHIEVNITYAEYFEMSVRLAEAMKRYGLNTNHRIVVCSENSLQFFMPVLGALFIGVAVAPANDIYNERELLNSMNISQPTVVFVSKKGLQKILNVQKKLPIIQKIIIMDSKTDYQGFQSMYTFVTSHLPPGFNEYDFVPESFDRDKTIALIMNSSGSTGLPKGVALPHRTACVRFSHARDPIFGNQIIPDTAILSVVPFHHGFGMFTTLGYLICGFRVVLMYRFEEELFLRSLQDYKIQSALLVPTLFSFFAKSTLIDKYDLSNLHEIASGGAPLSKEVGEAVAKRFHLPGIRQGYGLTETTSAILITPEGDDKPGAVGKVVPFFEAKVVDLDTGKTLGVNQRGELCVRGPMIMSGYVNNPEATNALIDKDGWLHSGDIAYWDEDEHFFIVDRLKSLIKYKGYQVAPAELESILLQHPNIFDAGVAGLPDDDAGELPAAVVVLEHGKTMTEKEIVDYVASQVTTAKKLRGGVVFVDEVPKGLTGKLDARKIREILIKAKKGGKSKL

Row | Structure (SMILES) | composite z-score (Albumin (Bos taurus)) | composite Z-score [1] | composite z-score [2] | composite z-score [3] | composite z-score [4] | composite z-score [5] | composite z-score [6] | composite z-score (Sam68 (KHDRBS1)) | composite z-score [7] | composite z-score [8] | composite z-score [9] | composite z-score [10] | composite z-score [11] | composite z-score [12] | composite z-score [13] | composite z-score [14] | z-score [15] | composite z-score (Lefty1) | composite z-score [16] | z-score [17]
1 | C=CC[C@@H]1C=C[C@H](ON=C2C[C@@H](O)[C@@H](O)[C@@H]3[C@@H]4C(=O)N(CC)C(=O)[C@@H]4CC[C@@H]23)[C@@H](CO)O1 | -0.873 | -0.116 (inactive) | -0.16 | -0.237 | 0.452 | 0.429 | -0.289 | -0.444 | -0.0673 | -1.18 | -2.3 | -1.1 | 0.382 | -1.15 | -0.707 | 0.119 | -0.992 | 0.158 | -1.41 | 1.3 (inactive)
2 | COc1ccc(O[C@H]2C=C[C@@H](c3ccccc3)O[C@@H]2COC(=O)NCc2cccc3ccccc23)cc1 | -0.194 | -0.341 (inactive) | -0.191 | -0.159 | -0.219 | -0.146 | -0.0544 | -0.0446 | 0.281 | 0.335 | -0.816 | -0.406 | -0.235 | -0.138 | -0.0584 | 0.353 | 1.07 | 0.0182 | -0.317 | 0.441 (inactive)
3 | CC(C)CON=C1C[C@@H](O)[C@@H](O)[C@@H]2[C@@H]3C(=O)N(c4ccc(F)cc4F)C(=O)[C@@H]3CC[C@@H]12 | 0.238 | -0.0578 (inactive) | -0.095 | -0.0896 | 0.0617 | -0.146 | 0.135 | 0.693 | 0.243 | 0.72 | 0.663 | 0.105 | 0.156 | 0.699 | 0.585 | 0.508 | -0.99 | 0.617 | -0.0433 | 0.831 (inactive)
4 | COC(=O)CC=C[C@@H](C)[C@@H](C=NOC[C@@H](O)[C@H]1O[C@@H]2OC(C)(C)O[C@@H]2[C@H]1O)OC | -0.0287 | -0.931 (inactive) | -0.0647 | -0.13 | -0.131 | -0.104 | 0.149 | 0.444 | 0.744 | 0.333 | 1.57 | 0.612 | 0.167 | 0.0843 | 0.834 | 0.943 | 0.0187 | 0.59 | 0.006 | -0.512 (inactive)
5 | COC(=O)[C@H](C)NC(=O)CCC1CC(OC(=O)NCc2cccc3ccccc23)CC2(CCCC(COC(=O)NCCCN3CCCC3=O)O2)O1 (stereo not given in full) | 0.559 | -0.0448 (inactive) | 0.0485 | -0.132 | 0.378 | 0.519 | 0.0377 | 1.32 | 0.131 | 1.1 | 0.383 | 1.11 | 0.926 | 0.821 | 0.413 | 0.0982 | -0.262 | 1.23 | 0.485 | 0.86 (inactive)
6 | O=C(NN=C1C[C@@H](O)[C@@H](O)[C@@H]2[C@@H]3C(=O)N(Cc4ccccc4)C(=O)[C@@H]3CC[C@H]12)OCc1ccccc1 | 0.055 | 0.0005 (inactive) | -0.118 | -0.17 | -0.253 | -0.771 | 0.0639 | -0.0039 | 0.36 | -0.085 | -0.136 | -0.0677 | 0.0773 | -0.265 | 0.387 | 0.388 | 0.101 | 0.617 | 0.0185 | 0.534 (inactive)
7 | CC(=O)OC[C@H]1O[C@H](CC=NOC(C)CN2CCCCc3nc(C)c(C)cc32)C=C[C@@H]1OC(C)=O (stereo not given in full) | 0.486 | -1.11 (inactive) | 0.678 | 0.0312 | 0.0236 | 0.511 | 0.333 | 1.31 | 1.33 | 0.902 | 0.544 | 0.819 | 0.0336 | 0.495 | 1.23 | 0.773 | -0.683 | 1.55 | 0.73 | 1.46 (inactive)
8 | CCN1C(=O)[C@H]2[C@H]3[C@H](O)[C@H](O)CC(=NO[C@@H](C)c4cc(-c5c(C)cc(C)cc5C)no4)[C@@H]3CC[C@H]2C1=O | 0.581 | -0.0662 (inactive) | 0.051 | -0.0562 | 0.465 | 1.11 | 0.693 | 1.3 | 0.333 | 1.02 | -0.185 | 0.918 | 0.23 | 0.813 | 0.809 | 1.08 | 0.474 | 0.922 | 1.01 | 1.06 (inactive)
9 | CON=C1c2cc(OC)ccc2O[C@H](c2cccc(OC)c2)[C@H]1O | -0.181 | 0.133 (inactive) | 0.123 | 0.0267 | 0.11 | 0.275 | 0.332 | 0.415 | 0.707 | 0.267 | 0.293 | 0.416 | 0.197 | 0.273 | 0.587 | 0.675 | 0.314 | 0.6 | 0.208 | -2.9 (inactive)
10 | CC(CCC(=O)OC[C@H]1O[C@H](C#Cc2ccccc2)C=C[C@@H]1Oc1ccc(C)cc1)=NO[C@H](C)c1cn([C@@H]2COC[C@H]2O)nn1 | -0.115 | -0.166 (inactive) | -0.0697 | -0.125 | -0.129 | -0.235 | 0.0502 | -0.0882 | 0.308 | -0.785 | 0.254 | -0.0794 | 0.0652 | 0.666 | 0.273 | 0.162 | -0.262 | 0.317 | 0.299 | -2.18 (inactive)
11 | CCOC(=O)[C@H](Cc1ccccc1)NC(=O)CCC1CC(OC(=O)NCc2cccc3ccccc23)CC2(CCCC(COC(=O)NCCOc3ccccc3)O2)O1 (stereo not given in full) | 0.0423 | 0.19 (inactive) | -0.16 | -0.0859 | 0.391 | 1.05 | 0.132 | 1.24 | 0.439 | 1.12 | 1.39 | 1.01 | 0.227 | 0.725 | 0.485 | 0.279 | -0.16 | 0.573 | 0.268 | 1.13 (inactive)
